# “And” between values parts separate entries of the source, which are not always exact repeats. Identical values can stand only once. Inconclusive results are not listed. For part of these data: Potency and affinity values are given separately. The source made the active and inactive calls.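 How the source made its calls, unless noted: active means at least 20% inhibition of 6-phosphogluconate dehydrogenase activity; inactive means the rest.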
# Assays:
# [1] = P. berghei load reduction in hepatocytes – cell-based, HepG2, luciferase luminescence, HepG2 viability, primary screen (AID 624349; in the data active means parasite load remaining mostly below about 12%, no sharp cut-off; inactive means mostly above about 10%;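 further: 100% = mean of DMSO negative control wells on the same plate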); conditions: P. berghei liver stage in HepG2, luciferase luminescence, concentration not given here; parasite load remaining: stronger effect = lower value; viability: measured here: HepG2 viability without parasites
# [2] = target: 6-phosphogluconate dehydrogenase, decarboxylating (Homo sapiens) (UniProt P52209); test: inhibition of human phosphogluconate dehydrogenase – biochemical, recombinant enzyme, NADPH absorbance, primary screen (AID 1159550); conditions: recombinant 6PGD, NADPH absorbance 341 nm; at 10 µM; stronger effect = higher value
# Chain of 6-phosphogluconate dehydrogenase, decarboxylating (Homo sapiens) (P52209 whole entry, looked up): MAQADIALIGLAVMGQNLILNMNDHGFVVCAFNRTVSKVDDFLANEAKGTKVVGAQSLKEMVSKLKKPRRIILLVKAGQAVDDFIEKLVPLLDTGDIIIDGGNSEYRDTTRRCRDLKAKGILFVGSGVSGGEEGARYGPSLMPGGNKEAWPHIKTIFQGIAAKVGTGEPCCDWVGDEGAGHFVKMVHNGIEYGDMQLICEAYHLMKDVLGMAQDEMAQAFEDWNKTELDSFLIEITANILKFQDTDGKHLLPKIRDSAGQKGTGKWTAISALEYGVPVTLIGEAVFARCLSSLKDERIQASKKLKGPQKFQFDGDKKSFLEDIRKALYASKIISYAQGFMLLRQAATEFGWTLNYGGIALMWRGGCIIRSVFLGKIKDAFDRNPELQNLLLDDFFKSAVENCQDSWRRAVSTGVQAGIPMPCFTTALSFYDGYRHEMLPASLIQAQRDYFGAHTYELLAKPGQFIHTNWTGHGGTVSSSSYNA
# [3] = system: Aerobactin synthetase IucA (Klebsiella pneumoniae hvKP1); test: IucA enzyme inhibition, primary screen, biochemical, Spectrum library (AID 1346200; call rule not given here;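 further: 100% = wells without compound and 0% = wells lacking enzyme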); conditions: malachite green pyrophosphate, A620, at 8 µM, stronger effect = lower value
# [4] = viability loss with induced miR-34 in A549 – imaging, A549 dox-inducible miR-34, nuclei and caspase counts, primary screen (AID 1347080;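 active means compounds whose cell count with miR-34 switched on is under 0.7 times the count with it off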); conditions: A549 miR-34 inducible, Hoechst nuclei count, 48 h
# [5] = target: NAD(+) hydrolase SARM1 (Homo sapiens) (UniProt Q6SZW1); test: blocking NAD cleavage by SARM1 SAM-TIR – cell lysate, NAD-Glo luminescence (AID 1508614;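 active means compound whose remaining NAD level is above about 45 nM, limit read from the data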); conditions: SAM-TIR HEK293T lysate NADase, at 1 µM, stronger effect = higher value
# Chain of NAD(+) hydrolase SARM1 (Homo sapiens) (Q6SZW1 whole entry, looked up, the tested form may be a part): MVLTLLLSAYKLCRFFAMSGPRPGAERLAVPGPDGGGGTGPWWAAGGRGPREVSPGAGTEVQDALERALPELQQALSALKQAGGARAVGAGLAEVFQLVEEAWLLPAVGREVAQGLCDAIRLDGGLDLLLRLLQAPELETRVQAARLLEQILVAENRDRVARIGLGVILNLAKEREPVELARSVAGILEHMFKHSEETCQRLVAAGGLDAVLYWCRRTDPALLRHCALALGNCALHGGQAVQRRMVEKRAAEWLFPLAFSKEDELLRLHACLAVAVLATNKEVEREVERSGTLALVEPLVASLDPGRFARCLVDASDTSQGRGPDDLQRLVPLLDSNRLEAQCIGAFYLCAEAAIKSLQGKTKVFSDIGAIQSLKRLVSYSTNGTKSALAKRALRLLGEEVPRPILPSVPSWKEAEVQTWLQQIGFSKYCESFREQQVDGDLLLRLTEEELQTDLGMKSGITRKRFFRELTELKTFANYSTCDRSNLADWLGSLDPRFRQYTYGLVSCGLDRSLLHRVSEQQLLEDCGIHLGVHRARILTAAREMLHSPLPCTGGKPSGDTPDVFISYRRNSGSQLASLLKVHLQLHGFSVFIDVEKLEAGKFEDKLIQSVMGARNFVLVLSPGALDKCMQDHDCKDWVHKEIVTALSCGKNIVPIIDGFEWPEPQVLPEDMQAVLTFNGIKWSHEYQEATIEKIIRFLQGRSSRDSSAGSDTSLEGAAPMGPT
# [6] = target: Mitogen-activated protein kinase 7 (Homo sapiens) (UniProt Q13164); test: Gal4-ERK5 driven luciferase induction – cell-based, HTS, primary screen (AID 1508626;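 active means luciferase signal above three times the same-plate solvent-only control wells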;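 further: luciferase driven by Gal4-ERK5 fusion binding five Gal4 sites before minimal TATA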); conditions: HeLa Gal4-ERK5 transactivation, 18 h, at 5 µM, stronger effect = higher value
# Chain of Mitogen-activated protein kinase 7 (Homo sapiens) (Q13164 whole entry, looked up, the tested form may be a part): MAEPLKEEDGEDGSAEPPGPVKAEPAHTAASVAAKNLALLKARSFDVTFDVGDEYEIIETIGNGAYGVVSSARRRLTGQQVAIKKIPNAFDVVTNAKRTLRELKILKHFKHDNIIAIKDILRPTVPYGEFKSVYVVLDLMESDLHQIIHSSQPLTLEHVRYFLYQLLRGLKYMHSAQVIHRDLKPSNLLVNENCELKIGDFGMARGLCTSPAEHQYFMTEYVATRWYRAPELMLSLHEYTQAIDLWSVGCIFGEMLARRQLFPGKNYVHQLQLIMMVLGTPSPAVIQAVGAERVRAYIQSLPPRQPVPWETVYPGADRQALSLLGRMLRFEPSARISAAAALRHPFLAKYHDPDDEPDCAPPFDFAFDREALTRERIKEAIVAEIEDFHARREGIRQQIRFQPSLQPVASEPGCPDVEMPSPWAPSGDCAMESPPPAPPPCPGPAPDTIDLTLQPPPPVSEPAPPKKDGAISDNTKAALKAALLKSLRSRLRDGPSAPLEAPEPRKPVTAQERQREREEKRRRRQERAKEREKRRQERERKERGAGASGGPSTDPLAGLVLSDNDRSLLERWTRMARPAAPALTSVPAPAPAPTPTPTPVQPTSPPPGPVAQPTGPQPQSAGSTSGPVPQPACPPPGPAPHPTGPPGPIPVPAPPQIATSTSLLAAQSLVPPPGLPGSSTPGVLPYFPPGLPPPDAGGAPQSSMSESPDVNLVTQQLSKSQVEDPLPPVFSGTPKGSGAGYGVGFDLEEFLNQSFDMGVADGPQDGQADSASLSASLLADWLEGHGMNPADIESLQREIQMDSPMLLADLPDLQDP
# [7] = blockers of polyQ-driven CASP3 activation – cell-based (AID 1583); conditions: polyglutamine-induced caspase-3 activation, cell assay; stronger effect = higher value;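 tested at 10 µM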
# [8] = yeast 75Q aggregation reduction – 75Q-TubU reporter (AID 1593); conditions: Yeast 75Q polyglutamine aggregation reporter
# [9] = restoration of touch response, mutant HTT neurons – whole organism, C. elegans mechanosensory neurons, N-terminal huntingtin (AID 1599); conditions: C. elegans polyQ-huntingtin mechanosensory neurons, stronger effect = higher value
# [10] = blockers of cytochrome c efflux from mitochondria – biochemical, purified mitochondria (AID 1603); conditions: stronger effect = lower value;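 further: mouse liver mitochondria challenged with calcium chloride; signal normalized to the plate average as 100%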
# [11] = polyglutamine aggregate formation blockers (AID 1604); conditions: polyglutamine-induced protein aggregation inhibition assay; stronger effect = higher value; tested at 2.5 µM
# [12] = glutamate transport activators, MN-1 cells, MN-1 cell line (AID 1612); conditions: MN-1 motor neuron cells, stronger effect = higher value;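 further: tested at 1 µM final; 0% = mean of DMSO vehicle wells on each plate; positive means more glutamate uptake than control and negative means less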
# [13] = 75Q-TubH aggregate inhibition, S. cerevisiae, yeast (AID 1616); conditions: S. cerevisiae 75Q-TubH polyglutamine aggregation suppression; stronger effect = higher value
# [14] = target: ATP-dependent translocase ABCB1 (Homo sapiens) (UniProt P08183); test: P-glycoprotein substrate transport blockade – cell-based (AID 377; in the data active means fluorescence slope change above about 50%); conditions: MDR1-expressing cells, fluorescent substrate accumulation slope; stronger effect = higher value; concentration not given here
# Chain of ATP-dependent translocase ABCB1 (Homo sapiens) (P08183 whole entry, looked up): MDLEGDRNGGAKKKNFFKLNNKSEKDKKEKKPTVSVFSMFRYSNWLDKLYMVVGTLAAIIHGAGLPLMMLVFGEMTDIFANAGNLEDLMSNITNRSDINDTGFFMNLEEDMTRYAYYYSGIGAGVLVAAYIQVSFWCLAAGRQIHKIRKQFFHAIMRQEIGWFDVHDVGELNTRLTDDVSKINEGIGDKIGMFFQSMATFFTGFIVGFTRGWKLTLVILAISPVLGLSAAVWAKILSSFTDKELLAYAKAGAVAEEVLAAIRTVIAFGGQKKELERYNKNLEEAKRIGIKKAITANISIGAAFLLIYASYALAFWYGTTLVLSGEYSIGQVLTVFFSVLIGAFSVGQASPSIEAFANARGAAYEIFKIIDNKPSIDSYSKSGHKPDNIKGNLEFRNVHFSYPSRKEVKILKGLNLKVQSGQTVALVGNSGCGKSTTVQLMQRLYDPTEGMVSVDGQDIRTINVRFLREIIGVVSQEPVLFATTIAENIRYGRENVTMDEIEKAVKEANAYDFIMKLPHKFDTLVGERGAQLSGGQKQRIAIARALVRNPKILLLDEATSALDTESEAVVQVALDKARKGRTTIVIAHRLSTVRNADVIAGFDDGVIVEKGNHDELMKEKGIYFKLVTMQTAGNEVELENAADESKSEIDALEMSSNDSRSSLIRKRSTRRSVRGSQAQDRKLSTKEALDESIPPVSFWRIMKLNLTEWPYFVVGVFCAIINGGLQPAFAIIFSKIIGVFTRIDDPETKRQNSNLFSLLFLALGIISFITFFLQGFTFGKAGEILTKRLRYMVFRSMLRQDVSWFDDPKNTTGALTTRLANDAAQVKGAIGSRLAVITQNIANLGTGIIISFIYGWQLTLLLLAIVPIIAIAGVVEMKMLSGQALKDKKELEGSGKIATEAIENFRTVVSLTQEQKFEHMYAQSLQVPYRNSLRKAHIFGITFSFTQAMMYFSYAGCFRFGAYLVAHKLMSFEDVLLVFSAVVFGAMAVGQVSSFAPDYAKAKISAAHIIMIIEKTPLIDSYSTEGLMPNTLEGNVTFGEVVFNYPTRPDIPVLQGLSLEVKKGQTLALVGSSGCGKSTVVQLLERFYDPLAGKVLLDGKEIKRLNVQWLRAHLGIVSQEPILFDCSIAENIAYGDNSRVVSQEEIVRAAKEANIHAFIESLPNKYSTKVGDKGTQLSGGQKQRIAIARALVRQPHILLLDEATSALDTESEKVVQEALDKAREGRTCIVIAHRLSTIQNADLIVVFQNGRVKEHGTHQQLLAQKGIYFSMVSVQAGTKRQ
# [15] = compounds altering viability of human ES cells (AID 493140; call rule not given here;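 further: cells exposed to compounds for four days before counting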); conditions: human embryonic stem cell survival screen; stronger effect = higher value
# [16] = MELAS cybrid and Rieske KO viability enhancers – cell-based, MELAS cybrids, Rieske KO mouse fibroblasts, CellTiter-Glo, primary screen (AID 1508586;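 active means mean z-score across replicates of 1.96 or higher in either the MELAS or the Rieske mutant cell line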;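 further: z relative to plate mean and SD of compound and empty wells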); conditions: low glucose
# [17] = viability loss in pontine glioma line – cell-based, SU-DIPG-XIII, MIPE4.0, CellTiter-Glo, qHTS, dose response (AID 1347061; cut-off not given, nearly all actives have AC50 up to about 37 µM;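 further: cells exposed to compound for 48 hours before readout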); conditions: CellTiter-Glo ATP luminescence
# [18] = viability loss in pontine glioma line – cell-based, SU-DIPG-IV, MIPE4.0, CellTiter-Glo, qHTS, dose response (AID 1347063; cut-off not given, nearly all actives have AC50 up to about 30 µM;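 further: compound exposure lasted 48 hours before the viability readout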); conditions: CellTiter-Glo ATP luminescence
# [19] = growth inhibition of DIPG cells – cell-based, MIPE4.0 library, CellTiter-Glo luminescence, qHTS (AID 1347066; cut-off not given, nearly all actives have AC50 up to about 30 µM;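 further: cells exposed to compound for 48 hours before readout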); conditions: SU-DIPG-VI viability, CellTiter-Glo ATP luminescence
# [20] = measured here: relative caspase fold change +Dox/-Dox
# [21] = measured here: total cells with miR-34 induction, stronger effect = lower value
# [22] = measured here: total cells without miR-34 induction
smiles,measurement,setting,value
CCC(N)C(O)c1ccc(O)c(O)c1 (stereo not drawn),parasite load remaining,[1],130% (inactive) and 71.4% (inactive)
same,viability,[1],87.2% and 104%
same,inhibition,[2],-10.4% (inactive)
same,activity remaining,[3],121% (inactive)
same,fold change,"[4]; stronger effect = lower value, cell number ratio, induced over uninduced",0.787 (inactive)
same,fold change,[4]; [20],5.47
same,cell count,[4]; [21],7560
same,cell count,[4]; [22],9610
same,remaining NAD,[5],10 nM (inactive)
same,luciferase signal,[6],76 AU (inactive)
CCC(C)[C@H]1O[C@]2(C=C[C@@H]1C)C[C@@H]1C[C@@H](C/C=C(\C)[C@@H](OC3C[C@H](OC)C(O[C@H]4C[C@H](OC)[C@@H](O)[C@H](C)O4)[C@H](C)O3)[C@@H](C)/C=C/C=C3\CO[C@@H]4[C@H](O)C(C)=C[C@@H](C(=O)O1)[C@]34O)O2 (stereo partly drawn),inhibition,[7],-42.7%
same,score,[8],1.47
same,rescue above control,[9],0
same,cytochrome c release ratio,[10],4.06
same,inhibition of aggregation,[11],43.1%
same,glutamate uptake change,[12],-28.6%
same,aggregation suppression score,[13],1.02
same,parasite load remaining,[1],83.1% (inactive) and 34.5% (inactive)
same,viability,[1],68% and 87%
same,inhibition,[2],-3.19% (inactive)
same,activity remaining,[3],106% (inactive)
same,fold change,[4]; stronger effect = lower value,1.11 (inactive)
same,fold change,[4]; [20],1.23
same,cell count,[4]; [21],3700
same,cell count,[4]; [22],3330
N#Cc1c(Cl)cccc1Cl,inhibition,[2],-5.35% (inactive)
same,activity remaining,[3],93.8% (inactive)
same,luciferase signal,[6],52 AU (inactive)
CCCN(CCC)c1c([N+](=O)[O-])cc(C(F)(F)F)cc1[N+](=O)[O-],inhibition,[2],-18.5% (inactive)
same,activity remaining,[3],95.7% (inactive)
same,luciferase signal,[6],72 AU (inactive)
C[C@]12CC[C@H](O)C[C@@H]1CC[C@@H]1[C@@H]2CC[C@]2(C)C(=O)CC[C@@H]12,fluorescence slope change,[14],99.1% (active)
same,survival,[15],10.7 (inactive)
same,parasite load remaining,[1],91.7% (inactive) and 87.8% (inactive)
same,viability,[1],100% and 84.1%
same,inhibition,[2],18.5% (inactive)
same,fold change,[4]; stronger effect = lower value,0.944 (inactive)
same,fold change,[4]; [20],1.47
same,cell count,[4]; [21],7960
same,cell count,[4]; [22],8440
same,z-score,"[16]; MELAS cybrid survival, CellTiter-Glo 48 h, stronger effect = higher value",0.265 (inactive)
same,z-score,"[16]; Rieske KO mouse fibroblast survival, CellTiter-Glo 72 h",0.304
same,luciferase signal,[6],20 AU (inactive)
N#C[C@H](O[C@@H]1O[C@H](CO[C@@H]2O[C@H](CO)[C@@H](O)[C@H](O)[C@H]2O)[C@@H](O)[C@H](O)[C@H]1O)c1ccccc1,inhibition,[2],-14.3% (inactive)
same,AC50,[17],23.5 µM (active)
same,AC50,[18],8.33 µM (active)
same,AC50,[19],20.9 µM (active)
same,luciferase signal,[6],56 AU (inactive)
COc1ccc([C@H]2Oc3c(I)c(OC)cc(OC)c3C[C@@H]2O)cc1OC,inhibition,[2],14.5% (inactive)
same,activity remaining,[3],103% (inactive)
same,luciferase signal,[6],44 AU (inactive)
CC(=O)O[C@@H]1CC2C(C)(C)[C@H](O)C=C[C@]2(C)C2CC[C@]3(C)C(=CC(=O)O[C@H]3c3ccoc3)[C@@]21C (stereo partly drawn),inhibition,[2],-4.71% (inactive)
same,activity remaining,[3],105% (inactive)
same,luciferase signal,[6],120 AU (inactive)
CNNC,inhibition,[2],-3.38% (inactive)
same,activity remaining,[3],86.5% (inactive)
same,luciferase signal,[6],32 AU (inactive)
COc1c2c(c(CC=C(C)C)c3oc(=O)c(-c4ccc(O)cc4)c(O)c13)OC(C)(C)C=C2,inhibition,[2],-5.17% (inactive)
same,activity remaining,[3],104% (inactive)
same,luciferase signal,[6],60 AU (inactive)
C[C@@H]1C(=O)O[C@H]2[C@H]1CC[C@@]1(C)C=CC(=O)[C@@]3(C)O[C@@]213,inhibition,[2],-5.96% (inactive)
same,activity remaining,[3],112% (inactive)
same,luciferase signal,[6],108 AU (inactive)
